Results: PubChem BioAssay (NCI)
The panel holds about 83,000 compounds, 20% with a hit somewhere; the sample as a whole holds those more often.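 48-hour exposure, single concentration, 96-well plates; percent growth endpoint where 0 means no net growth. Active: below 10.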 Unmarked numbers belong to inactive results. Active and inactive are the calls of the source.

Assays:
Assay in all cases: NCI-60 one-dose screen, 48 h (100 = growth as untreated, 0 = no growth, -100 = all killed)
Conditions in all cases: 10 µM unless noted
DU-145 prostate = tested on: DU-145 prostate
K-562 leukemia = tested on: K-562 leukemia
MALME-3M melanoma = tested on: MALME-3M melanoma
MDA-MB-231 breast = tested on: MDA-MB-231 breast
RXF 393 renal = tested on: RXF 393 renal
SF-268 CNS = tested on: SF-268 CNS
SF-295 CNS = tested on: SF-295 CNS
SF-539 CNS = tested on: SF-539 CNS
UACC-257 melanoma = tested on: UACC-257 melanoma
M14 melanoma = tested on: M14 melanoma
HCT-15 colon = tested on: HCT-15 colon
HT29 colon = tested on: HT29 colon
SNB-75 CNS = tested on: SNB-75 CNS
SNB-19 CNS = tested on: SNB-19 CNS
U251 CNS = tested on: U251 CNS
PC-3 prostate = tested on: PC-3 prostate
SK-MEL-5 melanoma = tested on: SK-MEL-5 melanoma
UACC-62 melanoma = tested on: UACC-62 melanoma
LOX IMVI melanoma = tested on: LOX IMVI melanoma
SK-MEL-28 melanoma = tested on: SK-MEL-28 melanoma

Row | SMILES | growth (DU-145 prostate) | growth (K-562 leukemia) | growth (MALME-3M melanoma) | growth (MDA-MB-231 breast) | growth (RXF 393 renal) | growth (SF-268 CNS) | growth (SF-295 CNS) | growth (SF-539 CNS) | growth (UACC-257 melanoma) | growth (M14 melanoma) | growth (HCT-15 colon) | growth (HT29 colon) | growth (SNB-75 CNS) | growth (SNB-19 CNS) | growth (U251 CNS) | growth (PC-3 prostate) | growth (SK-MEL-5 melanoma) | growth (UACC-62 melanoma) | growth (LOX IMVI melanoma) | growth (SK-MEL-28 melanoma)
1 | CCOC(=O)/C=C1\S/C(=N\Nc2cc(=O)[nH]c3ccc(OC)cc23)N(c2ccccc2)C1=O | 98.6% | 86.5% | 101% | 107% | 111% | 101% | 102% | 97.4% | 102% | 99.9% | 93.3% | 108% | 91.1% | 95% | 92.9% | 99.3% | 103% | 100% | 97.3% | 108%
2 | COC(=O)[C@H](C)NC(=O)[C@@H]1CCCN1C(=O)CNC(=O)[C@H](C)N | 105% | 101% | 86.7% | 106% | 108% | 97% | 100% | 106% | 103% | 103% | 97.4% | 104% | 78.3% | 98.6% | 103% | 102% | 101% | 88.8% | 96.3% | 118%
3 | O=C1c2c(c3c4cccnc4[nH]c3c3ccc4ccccc4c23)C(=O)N1O | 54.8% | 29.7% | 63.1% | 85.9% | 47.9% | 37.6% | 91.8% | 39.6% | 76.4% | 49% | 69% | 27.9% | 101% | 29.7% | 15.2% | 43.1% | 23.2% | 24.4% | -31.5% (active) | 46.1%
4 | COc1ccc(Cn2cc(C(=O)N=Nc3c(O)[nH]c4ccc(Br)cc34)nn2)cc1 | 93.7% | 88.1% | -89.9% (active) | 108% | 99.8% | 94.1% | 95.8% | 104% | 102% | 111% | 105% | 88.5% | 112% | 97.3% | 105% | 99.8% | 98.3% | 97.2% | 107% | 115%
5 | C=C(CNCCc1ccc(O)cc1)[C@@H]1CC[C@]2(CO)CC[C@]3(C)[C@H](CC[C@@H]4[C@@]5(C)CCC(N)C(C)(C)[C@@H]5CC[C@]43C)[C@@H]12 (stereo not given in full) | -68.6% (active) | -50.9% (active) | -86.2% (active) | -80.5% (active) | -90.9% (active) | -74.3% (active) | -82% (active) | -93.4% (active) | -77.3% (active) | -81.8% (active) | -79.3% (active) | -49.9% (active) | -97.8% (active) | -86.1% (active) | -84.4% (active) | -75.3% (active) | -95.2% (active) | -86.7% (active) | -86.7% (active) | -90.5% (active)
6 | COc1ccc(Nc2nc(Nc3cc(C)[nH]n3)c3cc(OC)c(OC)cc3n2)cc1 | -86.2% [20 µM] (active) | -10.8% [20 µM] (active) | -97.7% [20 µM] (active) | -94.2% [20 µM] (active) | -94.4% [20 µM] (active) | -66.8% [20 µM] (active) | -94.2% [20 µM] (active) | -97.2% [20 µM] (active) | -76.8% [20 µM] (active) | -75.6% [20 µM] (active) | -83.1% [20 µM] (active) | -61.2% [20 µM] (active) | -94.5% [20 µM] (active) | -99.2% [20 µM] (active) | -69.8% [20 µM] (active) | -80.7% [20 µM] (active) | -84.7% [20 µM] (active) | -98.9% [20 µM] (active) | -92.6% [20 µM] (active) | -95.9% [20 µM] (active)
7 | C#CC#CC#CC#CC#CC#CC#CC#CC[C@@H]1OC[C@H](COC(=O)O[C@@H](C(=O)O[C@H]2C[C@@]3(O)[C@@H](OC(=O)c4ccccc4)[C@@H]4[C@]5(OC(C)=O)CO[C@@H]5C[C@H](O)[C@@]4(C)C(=O)[C@H](OC(C)=O)C(=C2C)C3(C)C)[C@@H](NC(=O)c2ccccc2)c2ccccc2)O1 | 24.4% | 15.8% | 43.7% | 45.3% | 22.7% | 51.7% | 25.3% | 30.2% | 55.7% | 18.6% | 98.8% | 4.07% (active) | 34.9% | 38.1% | 28.5% | 26.1% | 48.7% | 35% | 34.3% | 52.2%
8 | C=CCNc1nc(O)c(/C=C2\C=Nc3ncccc32)s1 | 12.7% | 42.1% | 40.2% | 19.8% | -41.3% (active) | -3.26% (active) | 13% | -66.2% (active) | 9.55% (active) | 24.5% | 24.7% | 26.4% | -67.3% (active) | 11% | 0.764% (active) | 12.6% | 2.01% (active) | 9.75% (active) | 0.553% (active) | -2.4% (active)
9 | COC(=O)c1sc(-c2ccc(C)cc2)cc1O | 101% | 84.3% | 97.9% | 99.6% | 109% | 96.2% | 112% | 114% | 115% | 101% | 101% | 108% | 105% | 101% | 96.5% | 102% | 103% | 97.1% | 101% | 113%
10 | CC1=NN(c2cccc(Cl)c2)C(=O)/C1=C\C=C\c1ccccc1 | 112% | 76.9% | 116% | 13.7% | -87.7% (active) | 75.5% | 101% | 21.6% | 63.3% | 14.4% | 5% (active) | -29.5% (active) | 50.9% | 37.5% | -57.4% (active) | 45.5% | 5.05% (active) | 28.2% | -87.9% (active) | -69.7% (active)
11 | COc1ccccc1NC(=O)n1c(=O)cc(C)c2ccc(O)cc21 | 113% | 117% | 106% | 106% | 94.8% | 106% | 101% | 106% | 111% | 113% | 104% | 106% | 101% | 106% | 106% | 99.9% | 98.3% | 100% | 105% | 113%
12 | COc1cc(OCc2cccc(-c3ccc4c(c3)OCCO4)c2C)cc(OC)c1C=O | 77.8% | 29.9% | 58.9% | 64.8% | 74.2% | 70.3% | 72.1% | 77.9% | 42.3% | 59.2% | 60.1% | 67.6% | 81.2% | 72.7% | 85.6% | 65.5% | -9.95% (active) | 38% | 58.7% | 67.1%
13 | COc1cc(/C=C/c2cc(/C=C/c3ccc(O)c(OC)c3)n(C(=O)Nc3ccc(C)cc3C)n2)ccc1O | -26.6% (active) | -7.18% (active) | -21.7% (active) | 10.2% | -67.3% (active) | 3.8% (active) | -51% (active) | -19.6% (active) | -21.4% (active) | -38.1% (active) | 3.84% (active) | -38.5% (active) | -30.5% (active) | 2.45% (active) | -12.3% (active) | -10.8% (active) | -83.4% (active) | -48.5% (active) | -29.8% (active) | 5.57% (active)
14 | CC1(C)CC[C@]2(CO)CC[C@]3(C)C(=CC[C@@H]4[C@@]5(C)CCNCC(C)(C)[C@@H]5CC[C@]43C)[C@@H]2C1 | 81.5% | 7.94% (active) | 63.1% | 73.7% | 61.6% | 105% | 97.6% | 85.8% | 9.86% (active) | -2.42% (active) | 5.97% (active) | 12% | 79.4% | 96.9% | 56.6% | 59% | 71.6% | 94.2% | 76% | -29% (active)
15 | COc1cc(OCc2cccc(-c3ccccc3)c2C)cc(OC)c1CN1CCCCC1C(=O)NCCOCCOCCN (stereo not given) | 65.7% | -19.8% (active) | 54.1% | 57.5% | 59% | 87% | 89.3% | 87.7% | 99.7% | -27.5% (active) | 87.9% | 5.46% (active) | 73.8% | 67.9% | 25.7% | 74.6% | 87.2% | 99.4% | -73.7% (active) | 87.7%
